From ChEMBL document CHEMBL3988442, “University of Dundee, Small-Polar-MMV Screening Library” (2021)
For some assays here: Entries with a potency or affinity are not part of this list.

Legend:
Parameters in all cases: scale not given: direction of the effect not stated beside the values
[1] = target: Protein translocase subunit SecA (Escherichia coli (strain K12)) (UniProt P10408); assay: Assay to Identify E. coli SecA ATPase Inhibitors; assay type: functional; conditions: 30 µM
[2] = target: T1, Ubiquitin-activating enzyme e1, putative (Leishmania donovani (strain BPK282A1)) (UniProt E9BSI1); assay: Leishmania donovani Ubiquitin Activating Enzyme (LdE1); assay type: functional; conditions: 30 µM
T1 sequence (whole entry): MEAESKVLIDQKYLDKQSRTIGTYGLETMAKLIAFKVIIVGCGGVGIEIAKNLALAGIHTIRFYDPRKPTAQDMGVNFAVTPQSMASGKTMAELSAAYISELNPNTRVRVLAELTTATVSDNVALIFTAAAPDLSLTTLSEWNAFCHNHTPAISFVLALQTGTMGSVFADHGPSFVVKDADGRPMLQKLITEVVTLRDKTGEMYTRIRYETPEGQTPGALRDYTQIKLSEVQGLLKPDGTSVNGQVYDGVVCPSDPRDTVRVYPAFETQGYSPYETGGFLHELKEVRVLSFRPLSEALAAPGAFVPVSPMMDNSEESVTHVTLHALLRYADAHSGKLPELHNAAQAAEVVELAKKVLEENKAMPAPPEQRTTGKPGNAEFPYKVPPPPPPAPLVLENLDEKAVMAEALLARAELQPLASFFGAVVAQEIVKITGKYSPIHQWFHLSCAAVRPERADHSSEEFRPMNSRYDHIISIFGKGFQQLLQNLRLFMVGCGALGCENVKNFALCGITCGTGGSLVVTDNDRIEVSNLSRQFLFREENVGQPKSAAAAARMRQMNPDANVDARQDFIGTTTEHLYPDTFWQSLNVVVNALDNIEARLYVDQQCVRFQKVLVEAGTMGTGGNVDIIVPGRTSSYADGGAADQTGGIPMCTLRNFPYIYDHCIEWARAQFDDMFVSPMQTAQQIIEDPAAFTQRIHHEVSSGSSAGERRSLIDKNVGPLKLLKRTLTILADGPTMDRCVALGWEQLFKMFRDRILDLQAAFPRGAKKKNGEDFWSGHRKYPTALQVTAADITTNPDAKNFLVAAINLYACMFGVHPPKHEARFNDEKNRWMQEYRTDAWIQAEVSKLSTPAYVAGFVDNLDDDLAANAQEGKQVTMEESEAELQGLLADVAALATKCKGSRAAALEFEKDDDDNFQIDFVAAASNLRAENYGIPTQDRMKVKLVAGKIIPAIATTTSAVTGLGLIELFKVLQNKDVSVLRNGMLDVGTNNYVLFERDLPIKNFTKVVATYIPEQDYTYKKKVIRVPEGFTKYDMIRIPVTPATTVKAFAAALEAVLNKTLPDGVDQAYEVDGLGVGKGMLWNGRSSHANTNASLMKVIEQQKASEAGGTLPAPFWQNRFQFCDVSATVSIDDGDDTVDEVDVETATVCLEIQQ

[3] = target: Sialic acid-binding Ig-like lectin 9 (Homo sapiens) (UniProt Q9Y336); assay: Hs-Siglec9 ALPHAscreen SOP 20170721; conditions: 10 µM
Sequence of Sialic acid-binding Ig-like lectin 9 (Homo sapiens) (Q9Y336 whole entry): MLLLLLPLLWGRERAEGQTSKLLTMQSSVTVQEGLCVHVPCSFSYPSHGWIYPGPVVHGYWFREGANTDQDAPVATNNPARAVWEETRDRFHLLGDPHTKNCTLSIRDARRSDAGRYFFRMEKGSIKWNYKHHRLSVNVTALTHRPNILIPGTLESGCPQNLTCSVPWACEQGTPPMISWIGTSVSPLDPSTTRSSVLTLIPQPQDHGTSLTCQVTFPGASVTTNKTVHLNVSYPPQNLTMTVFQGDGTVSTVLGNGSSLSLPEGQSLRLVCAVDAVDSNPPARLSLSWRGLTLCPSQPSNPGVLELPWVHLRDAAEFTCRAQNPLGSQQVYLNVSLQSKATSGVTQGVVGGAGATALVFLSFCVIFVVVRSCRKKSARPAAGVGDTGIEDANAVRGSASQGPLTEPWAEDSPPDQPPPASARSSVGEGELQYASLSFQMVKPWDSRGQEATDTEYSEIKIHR

Trypanosoma cruzi = assay: Trypanosoma cruzi phosphomannomutase and mannose-1-phosphate guanylyltransferase assay; assay type: functional; conditions: 10 µM
[4] = target: T2, Arginase-2, mitochondrial (Homo sapiens) (UniProt P78540); assay: in vitro enzyme assay to detect the production of urea directly proportional to the activity of Arginase II; assay type: functional; conditions: 33.3 µM; note: in the data most compounds retested in dose-response had high values
T2 sequence (whole entry): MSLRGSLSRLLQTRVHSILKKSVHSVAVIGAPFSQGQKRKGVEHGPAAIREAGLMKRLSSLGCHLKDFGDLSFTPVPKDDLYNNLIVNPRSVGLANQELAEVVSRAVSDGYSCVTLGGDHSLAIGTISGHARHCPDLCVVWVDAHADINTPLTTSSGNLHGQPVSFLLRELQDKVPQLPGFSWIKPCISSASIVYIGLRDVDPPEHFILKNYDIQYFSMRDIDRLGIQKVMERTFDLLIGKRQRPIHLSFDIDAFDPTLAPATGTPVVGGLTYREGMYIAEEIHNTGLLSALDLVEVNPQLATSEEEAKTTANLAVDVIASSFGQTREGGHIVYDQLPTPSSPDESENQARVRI

[5] = target: T3, Proteasome subunit beta (Trypanosoma cruzi) (UniProt O96673); assay: Trypanosoma cruzi proteasome chymotrypsin-like activity (TcProtChymo) assay.; note: in the data most compounds retested in dose-response had high values; assay type: functional; conditions: 9.37 µM
T3 sequence (whole entry): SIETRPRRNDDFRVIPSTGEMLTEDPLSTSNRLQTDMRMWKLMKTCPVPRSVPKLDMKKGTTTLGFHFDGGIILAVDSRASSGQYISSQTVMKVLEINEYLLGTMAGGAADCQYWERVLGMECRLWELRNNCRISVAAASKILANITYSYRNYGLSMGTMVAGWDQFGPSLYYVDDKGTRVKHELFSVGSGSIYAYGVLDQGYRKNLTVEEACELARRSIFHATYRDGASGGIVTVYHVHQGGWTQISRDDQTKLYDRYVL

Homo sapiens = organism: Homo sapiens; assay: To identify inhibition of the IFN signalling (Jak-Stat) pathway via expression of an eGFP reporter gene under the control of an IFN-stimulated response element (ISRE) containing MxA promoter.; assay type: functional; conditions: 30 µM
[6] = target: T4, Tyrosyl-tRNA synthetase, putative (Trypanosoma cruzi (strain CL Brener)) (UniProt Q4DSP6); assay: Trypanosoma cruzi tyrosyl tRNA synthetase (TcYRS) _High Tyrosine SOP; assay type: functional; conditions: 30 µM; note: in the data most compounds retested in dose-response had high values
T4 sequence (whole entry): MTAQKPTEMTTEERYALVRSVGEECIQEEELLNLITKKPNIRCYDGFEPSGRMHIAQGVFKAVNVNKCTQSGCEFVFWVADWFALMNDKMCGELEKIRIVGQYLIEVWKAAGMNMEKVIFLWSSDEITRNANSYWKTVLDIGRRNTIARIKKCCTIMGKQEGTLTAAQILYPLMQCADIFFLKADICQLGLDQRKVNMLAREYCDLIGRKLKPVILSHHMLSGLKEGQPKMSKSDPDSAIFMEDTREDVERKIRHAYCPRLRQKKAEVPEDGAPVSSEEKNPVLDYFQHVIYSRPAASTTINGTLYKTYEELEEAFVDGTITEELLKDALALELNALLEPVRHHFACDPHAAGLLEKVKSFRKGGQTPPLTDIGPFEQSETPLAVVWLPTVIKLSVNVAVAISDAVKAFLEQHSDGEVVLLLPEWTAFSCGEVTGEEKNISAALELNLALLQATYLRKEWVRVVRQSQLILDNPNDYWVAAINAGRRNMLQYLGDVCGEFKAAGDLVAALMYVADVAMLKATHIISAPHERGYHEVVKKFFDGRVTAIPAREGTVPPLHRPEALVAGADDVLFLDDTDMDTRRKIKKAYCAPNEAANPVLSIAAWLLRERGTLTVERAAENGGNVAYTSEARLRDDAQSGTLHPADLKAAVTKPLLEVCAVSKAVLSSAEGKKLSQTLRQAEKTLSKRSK

[7] = target: T4, Tyrosyl-tRNA synthetase, putative (Trypanosoma cruzi (strain CL Brener)); assay: Trypanosoma cruzi tyrosyl tRNA synthetase (TcYRS) SOP; assay type: functional; conditions: 30 µM
[8] = target: Chromo domain-containing protein 1 (Saccharomyces cerevisiae (strain ATCC 204508 / S288c) (Baker's yeast)) (UniProt P32657); assay: ScCHD-1 Enzyme Inhibition Assay; assay type: functional; conditions: 30 µM; note: in the data most compounds retested in dose-response had high values
Sequence of Chromo domain-containing protein 1 (Saccharomyces cerevisiae (strain ATCC 204508 / S288c) (Baker's yeast)) (P32657 whole entry, the tested form may be a part): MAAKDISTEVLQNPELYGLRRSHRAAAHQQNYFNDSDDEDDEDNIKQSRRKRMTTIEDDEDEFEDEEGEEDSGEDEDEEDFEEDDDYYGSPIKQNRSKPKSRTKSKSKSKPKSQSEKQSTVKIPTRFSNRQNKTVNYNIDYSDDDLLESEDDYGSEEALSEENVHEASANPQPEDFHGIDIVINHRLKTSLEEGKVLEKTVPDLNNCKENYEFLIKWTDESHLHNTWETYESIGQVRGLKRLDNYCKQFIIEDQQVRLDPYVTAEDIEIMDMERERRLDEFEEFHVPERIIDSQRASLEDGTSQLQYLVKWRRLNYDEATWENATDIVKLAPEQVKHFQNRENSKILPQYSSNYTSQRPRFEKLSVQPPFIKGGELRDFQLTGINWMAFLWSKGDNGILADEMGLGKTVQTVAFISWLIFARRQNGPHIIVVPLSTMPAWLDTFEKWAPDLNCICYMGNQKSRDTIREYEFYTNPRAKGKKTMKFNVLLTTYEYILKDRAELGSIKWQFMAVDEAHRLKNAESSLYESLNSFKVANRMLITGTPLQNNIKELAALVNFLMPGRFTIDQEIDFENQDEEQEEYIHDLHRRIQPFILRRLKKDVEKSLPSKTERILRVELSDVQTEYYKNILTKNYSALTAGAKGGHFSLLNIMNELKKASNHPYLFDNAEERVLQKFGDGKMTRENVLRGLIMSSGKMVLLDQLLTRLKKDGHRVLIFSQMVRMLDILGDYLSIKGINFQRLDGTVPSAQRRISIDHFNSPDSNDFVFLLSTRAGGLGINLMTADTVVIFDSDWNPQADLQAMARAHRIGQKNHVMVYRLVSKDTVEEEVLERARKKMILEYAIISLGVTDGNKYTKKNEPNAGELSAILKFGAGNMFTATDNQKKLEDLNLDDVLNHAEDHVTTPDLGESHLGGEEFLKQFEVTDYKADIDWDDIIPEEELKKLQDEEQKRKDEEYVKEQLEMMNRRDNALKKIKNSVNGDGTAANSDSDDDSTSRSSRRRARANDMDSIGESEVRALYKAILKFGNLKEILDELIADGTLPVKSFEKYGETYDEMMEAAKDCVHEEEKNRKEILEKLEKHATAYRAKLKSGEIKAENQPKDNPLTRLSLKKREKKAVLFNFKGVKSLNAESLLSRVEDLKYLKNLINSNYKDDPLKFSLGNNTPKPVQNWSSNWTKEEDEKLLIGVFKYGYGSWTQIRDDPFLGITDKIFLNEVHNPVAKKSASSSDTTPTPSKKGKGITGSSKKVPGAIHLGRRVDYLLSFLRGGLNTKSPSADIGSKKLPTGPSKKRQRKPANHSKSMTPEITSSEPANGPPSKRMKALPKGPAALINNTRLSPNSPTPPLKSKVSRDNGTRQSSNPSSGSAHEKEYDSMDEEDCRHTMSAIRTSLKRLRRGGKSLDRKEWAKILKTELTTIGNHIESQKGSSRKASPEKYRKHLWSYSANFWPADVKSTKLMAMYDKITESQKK

Sequence of Protein translocase subunit SecA (Escherichia coli (strain K12)) (P10408 whole entry): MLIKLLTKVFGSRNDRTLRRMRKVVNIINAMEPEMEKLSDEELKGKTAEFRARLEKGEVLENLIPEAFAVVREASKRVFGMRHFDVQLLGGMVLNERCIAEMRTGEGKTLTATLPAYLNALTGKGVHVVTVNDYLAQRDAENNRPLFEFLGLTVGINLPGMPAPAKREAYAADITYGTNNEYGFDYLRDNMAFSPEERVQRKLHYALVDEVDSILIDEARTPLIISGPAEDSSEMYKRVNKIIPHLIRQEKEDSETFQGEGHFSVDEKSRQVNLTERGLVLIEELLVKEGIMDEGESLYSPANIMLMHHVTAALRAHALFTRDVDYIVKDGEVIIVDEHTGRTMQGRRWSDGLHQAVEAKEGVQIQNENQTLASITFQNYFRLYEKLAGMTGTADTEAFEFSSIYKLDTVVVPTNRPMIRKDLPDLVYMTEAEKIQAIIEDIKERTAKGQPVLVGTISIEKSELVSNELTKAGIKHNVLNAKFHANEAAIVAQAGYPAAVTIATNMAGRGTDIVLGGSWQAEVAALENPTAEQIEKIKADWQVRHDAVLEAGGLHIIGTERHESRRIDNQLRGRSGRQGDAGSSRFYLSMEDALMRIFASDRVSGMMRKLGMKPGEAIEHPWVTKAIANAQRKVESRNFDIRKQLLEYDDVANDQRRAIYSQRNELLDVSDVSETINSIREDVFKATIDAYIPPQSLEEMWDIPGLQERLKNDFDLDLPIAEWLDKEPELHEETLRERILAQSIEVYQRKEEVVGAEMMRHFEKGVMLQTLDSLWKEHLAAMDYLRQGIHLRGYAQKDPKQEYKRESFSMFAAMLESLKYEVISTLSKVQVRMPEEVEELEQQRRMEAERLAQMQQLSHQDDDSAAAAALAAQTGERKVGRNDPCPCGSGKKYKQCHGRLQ

| SMILES | Percent Effect [1] [%] | Percent Effect [2] [%] | Percent Effect [3] [%] | Percent Effect (Trypanosoma cruzi) [%] | Percent Effect [4] [%] | Percent Effect [5] [%] | Percent Effect (Homo sapiens) [%] | Percent Effect [6] [%] | Percent Effect [7] [%] | Percent Effect [8] [%] |
| --- | --- | --- | --- | --- | --- | --- | --- | --- | --- | --- |
| c1cnnc(N2CCCC2CNCc2nc(C3CC3)no2)c1 (stereo not given) | -0.891 | -7.69 | 1.93 | 12.1 | 1.64 | 1.11 | -18.5 | 6.22 | 6.02 | 8.01 |
| COCC1CN(Cc2ccc(OC)cc2)Cc2nn(C)cc21 (stereo not given) | 0.916 | 22.1 | -1.55 | -9.45 | 12.2 | 18.4 | 20.9 | 6.84 | 2.56 | -2.71 |
| COc1ccc2c(c1)OCC(CNC(=O)c1ccncc1)C2 (stereo not given) | -6.47 | 13.5 | 11.5 | 7.66 | 43.7 | 20.4 | 32.2 | 7.98 | 19.5 | 71.9 |
| O=C1CC2(CCN(S(=O)(=O)c3cccs3)C2)CN1c1ccccc1 (stereo not given) | -4.36 | 9.09 | 0.409 | -2.81 | 3.65 | 2.83 | 8.75 | -1.93 | -2.5 | -2.17 |
| O=C1COC2(CCN(C(=O)c3ccco3)CC2)CN1Cc1cccnc1 | -3.74 | 14.3 | -1.08 | -2.25 | -0.457 | 3.86 | -5.38 | 7.73 | 15 | -5.67 |
| CO[C@@H]1CCN(C(=O)c2ccccn2)[C@H]1Cc1ccccc1 | -0.453 | 19.5 | 2.27 | 1.5 | -0.457 | 6.95 | 8.74 | 8.7 | 10 | -6.55 |
| CN(C)c1ccccc1C(=O)N1C[C@@H](CN2CCCCC2)[C@@H](CO)C1 | -7.49 | 2.7 | 6.19 | 7.27 | -5.25 | 16.6 | -22.6 | 3.72 | 12.2 | -3.83 |
| COc1ccc(CN2CCC3(CC2)CCN(CC(C)C)C3=O)cc1 | -1.79 | -1.3 | -0.794 | -0.75 | -3.2 | -0.601 | 6.85 | 0.966 | 0 | -5.19 |
| Cc1ccc(Cl)cc1N1CCC(CNC(=O)CC(F)(F)F)C1 (stereo not given) | -3.87 | -2.56 | -7.65 | -2.54 | 1.23 | 7.25 | 38.9 | -0.478 | -3.61 | 0.808 |
| CCc1nc(C2CCCN2CCn2cncn2)no1 (stereo not given) | -1.22 | 5.2 | 7.59 | -0.187 | 3.07 | 3.86 | 1.29 | 1.96 | 7.06 | -4.93 |
| CNC(=O)c1cc(S(=O)(=O)C(C)C)cs1 | 0.159 | 19.5 | 28.2 | 3.75 | 3.2 | 13.7 | -6.32 | 6.76 | 20 | -10.6 |
| Cc1cccc(N2CCN(C(=O)Nc3cnn(CC(N)=O)c3)CC2)c1 | 0.381 | 20.5 | -9.92 | 5.73 | 6.56 | 1.28 | -6.7 | 4.31 | 25.3 | -4.54 |
| FC(F)(F)Cn1ccnc1CN1CCCC1c1noc(C2CC2)n1 (stereo not given) | 0.298 | 10.7 | -5.86 | -3.01 | -4.43 | 15.7 | 16.6 | 4.74 | 15.4 | -9.44 |
| Cn1cccc1-c1cc(C(=O)N2CCCC2c2cccnc2)[nH]n1 (stereo not given) | -6.61 | 18.9 | 15.5 | 5.72 | 5.94 | 16.6 | 5.26 | 4.79 | 17.1 | -2.92 |
| COc1ccc(-c2nc(CN3CCc4c(ncn4C)C3)cs2)cc1 | -0.999 | -12.8 | -13.6 | 3.66 | 0.41 | 13.4 | 18.6 | 18.7 | 22.9 | 4.88 |
| CC(C)CNc1nc(C(=O)/N=c2\[nH]nc(C(C)(C)C)s2)cs1 | 2.26 | 8.11 | -0.928 | -8.83 | 1.75 | 12.3 | 19.4 | 5.85 | 17.1 | 1.47 |
| Cc1cc(C)cc(OCC(=O)NC2CCN(S(C)(=O)=O)CC2)c1 | -3.04 | 13 | -6.89 | -8.58 | -1.84 | 8.77 | 14.6 | 3.92 | 16.5 | -7.11 |
| CC(C(=O)N1CCCC1)N1CCC(c2nccn2Cc2cscn2)CC1 (stereo not given) | -2.34 | 0 | 12.9 | -3.4 | 5.94 | 13 | 3.46 | 6.92 | 12.2 | -3.89 |
| CCCNC(=O)c1cc2c(c3ccccc3n2C)n1C(=O)N(C)C | -4.26 | -1.3 | 2.88 | -5.16 | 1.22 | 9.62 | -12.8 | 2.63 | 5.13 | -7.15 |
| CCCN1CCCn2nc(CNS(=O)(=O)c3cccc(C#N)c3)cc2C1 | -7.29 | 8.11 | 11.2 | 1.84 | 2.45 | 19.4 | 9.83 | 6.92 | 21.9 | 95 |
| NC[C@H]1CC[C@H](C(NC(=O)c2ccccn2)c2ccccn2)CC1 (stereo not given in full) | 0.0974 | 14.7 | 1.2 | -1.58 | 0.443 | 15.6 | 8.78 | 4.23 | 22.5 | -24.4 |
| NC(=O)C1CCC(NC(=O)COc2ccc(Cl)c(Cl)c2)CC1 (stereo not given) | -4.03 | 10.4 | 8.56 | 6.16 | -5.94 | 9.12 | 8.8 | 5.88 | 23.5 | -8.52 |
| COc1ccc(C[C@H]2CN(C(=O)c3ccncc3)CC[C@@H]2OC)cc1 | -3.87 | 11.7 | 0.155 | -6.57 | -11.4 | 6.61 | 11.4 | -2.9 | -2.5 | -10.3 |
| CCc1ncc2c(n1)CN(CC(=O)Nc1ccc(Cl)cn1)CC2 | -4.26 | -2.67 | 4.13 | 1.21 | 2.66 | 4.83 | 4.95 | 8.95 | 7.69 | -9.89 |
| Cc1cnn(CC2CCCN2CC(=O)Nc2cc(C(C)(C)C)no2)c1 (stereo not given) | -3.74 | 13 | 2.37 | 3.73 | -0.615 | 6.84 | 2.79 | 7.84 | 28.2 | -8.5 |
| CCCn1ncc2c(C(=O)Nc3cnn(CC)c3C)cc(C3CC3)nc21 | 1.41 | 12 | -1.57 | 2.76 | 3.98 | 17.4 | 2.46 | 2.12 | 12.5 | -24.6 |
